Measurements as given in PubChem BioAssay AID463173 (ICCB-Longwood Screening Facility, Harvard Medical School, 2010).
The campaign covered roughly 52,000 compounds. About 4,300 (8.3%) were called active. The list comes from a sample in which actives are over-represented; it also holds similar structures and randomly drawn compounds. Unmarked numbers belong to inactive results. No stated cut-off is given here; in the data, active means survival mostly below about 52% (no sharp cut-off); inactive means mostly above about 56%.

Tested on: DeltatarO mutant
Test: S. aureus survival, RN4220 and DeltatarO strains – OD600, teichoic acid synthesis inhibitors, primary screen (AID 463173)
Details: S. aureus RN4220 wild type/DeltatarO growth, OD600, 18 h, hits give low values, screened at 18.75 µg/mL (by protocol)

Row | Compound | survival
1 | Cc1ccc(C(=O)c2sc(Nc3ccccc3F)c(S(=O)(=O)c3ccccc3)c2N)c(C)c1 | 74%
2 | CC(C)c1ccc(-c2nnn(CC(=O)OC3CCCCC3)n2)cc1 | 87%
3 | COc1cccc(CNC(=O)C2CCCN(S(=O)(=O)c3ccc4c(ccn4C)c3)C2)c1OC (stereo not drawn) | 101%
4 | Cc1cc(C(=O)OC(C)C)ccc1-c1ccc(C=C(C#N)C#N)o1 | 104%
5 | COc1ccccc1Nc1nc(-c2ccccc2F)nc2ccccc12 | 73%
6 | COc1ccc(OC)c(CNC(=O)C2CCN(S(=O)(=O)c3cn(C)cn3)CC2)c1 | 83%
7 | Cc1ccc(-n2nc(C)c3c(C(=O)Nc4ccc(Br)c(C)c4)cc(C)nc32)cc1 | 101%
8 | COc1ccccc1OC(C)C(=O)Nc1cccc(-c2nc3ccccc3s2)c1 (stereo not drawn) | 37% (active)
9 | COC(=O)c1ccccc1NS(=O)(=O)c1cc2c3c(c1)CC(=O)N3CCC2 | 46% (active)
10 | CCc1ccc2c(c1)C1(NN=C(c3ccccc3)S1)C(=O)N2 (stereo not drawn) | 0% (active)
11 | CCCCNC(=O)c1ccc2c(=O)n(-c3ccccc3)c(=O)[nH]c2c1 | 80%
12 | COC(=O)c1cc(S(=O)(=O)NCC2CCN(Cc3cccc(F)c3)CC2)cn1C | 122%
13 | CCOC(=O)c1ccc(N2C(=O)Cc3cc(OCC)c(OCC)cc3C2c2ccccc2)cc1 (stereo not drawn) | 117%
14 | CCOc1ccc(Br)cc1CNCCSc1nnnn1-c1ccccc1 | 23% (active)
15 | CC(C)OCCCn1c(=O)c2ccccc2n2c(-c3ccccc3)nnc12 | 105%
16 | Cn1nnc2c(NCc3c(F)cccc3F)ncnc21 | 80%
17 | Cc1cccc(NC(=O)NCCn2c(=O)oc3ccc(C)cc32)c1 | 71%
18 | NC(=O)CSc1nc2cc3c(cc2c(=O)n1CCCCCC(=O)NCc1ccc2c(c1)OCO2)OCO3 | 81%
19 | COC(=O)c1ccc(Cl)cc1NC(=O)Nc1nnc(N(C)C2CCCCC2)s1 | 81%
20 | O=C(NCCCc1nc2ccccc2n1Cc1ccc(Cl)cc1)c1ccco1 | 105%
21 | CC(=O)N1CCC2(CC1)OC(=O)C(C)=C2C(=O)NCc1ccc(Cl)cc1 | 58%
22 | Cc1cccc(NC(=O)NC2CC3CCCC(C2)N3CC(C)C)c1 (stereo not drawn) | 94%
23 | COc1cc(-c2ccno2)ccc1S(=O)(=O)N1CCN(c2ccccc2)CC1 | 72%
24 | COc1ccc(Cl)cc1NC(=O)CCCn1c(=O)c2cccn2c2cccnc21 | 87%

Row | Compound | survival
25 | COc1ccc(NC(=O)c2c(NCc3cccc(OC)c3)sc3c2CCCC3)cc1 | 86%
26 | COc1ccc(CNC(=O)Cn2nc(N3CCN(c4ccccc4)CC3)ccc2=O)c(OC)c1 | -2% (active)
27 | COc1ccccc1NC(=O)CSc1nnc(-c2nonc2NC(C)=O)n1-c1ccccc1 | 63%
28 | Cc1ccc(C)c(-c2[nH]c3c(c2-c2c(-n4cccc4)n(C)c(=O)n(C)c2=O)c(=O)n(C)c(=O)n3C)c1 | 64%
29 | COc1cccc(-c2cn3c(n2)sc2cc(C(=O)NCCc4ccc(OC)c(OC)c4)ccc23)c1 | 49%
30 | CCOC(=O)C1CCCN(C(=O)c2[nH]c3ccccc3c2Sc2ccc(Cl)cc2)C1 (stereo not drawn) | 37% (active)
31 | Cc1nn(-c2ccccc2)c2sc(C(=O)Nc3cccc(Br)c3)cc12 | 30% (active)
32 | CCOc1ccccc1NC(=O)Cn1ncc2c([nH]c3ccccc32)c1=O | 126%
33 | CCC1Oc2ccccc2N(CC(=O)NCCc2ccc(OC)c(OC)c2)C1=O (stereo not drawn) | 115%
34 | CCCn1c2ccccc2c2cnn(CC(=O)NCC3CCN(Cc4ccc(F)cc4)CC3)c(=O)c21 | 68%
35 | COc1ccccc1NC(=O)c1c(NC(=O)Cc2ccccc2)sc2c1CCC(C(C)(C)C)C2 (stereo not drawn) | 126%
36 | Cc1c(C(=O)N2CCCCCC2)c(S(=O)(=O)NCc2ccccc2)c(C)n1C | 77%
37 | COc1ccc(NC(=O)Cn2cnc3c(oc4ccccc43)c2=O)cc1OC | 79%
38 | CCCOc1ccc(C2c3c(-c4ccccc4O)n[nH]c3C(=O)N2CCc2ccccc2)cc1OCC (stereo not drawn) | 53%
39 | CC(C)CCn1c(=O)c2sccc2n2c(CCCC(=O)NCc3ccc(F)cc3)nnc12 | 88%
40 | Cc1c(Cl)cccc1NC(=O)c1ccc2c(c1)CCN2S(=O)(=O)c1ccccc1 | 39% (active)
41 | COc1cccc(/C=C/c2nc(C#N)c(NC3CCCCC3)o2)c1 | 69%
42 | Cc1cccc(NC(=O)CSc2ccc(-c3sc(-c4ccccc4)nc3C)nn2)c1C | 33%
43 | O=C(Nc1nc2c(F)cc(F)cc2s1)c1ccc2c(c1)OCCO2 | 85%
44 | COc1ccccc1-c1cc(C(=O)Nc2cc(OC)c(OC)c(OC)c2)no1 | 25% (active)
45 | O=C(CSc1nc2ccccc2n1Cc1ccc(F)cc1)N1CCN(c2ccc(F)cc2)CC1 | 92%
46 | CCOc1ccc(NC(=O)c2c(NCc3cc(OC)c(OC)cc3OC)sc3c2CCCC3)cc1 | 74%
47 | COC(=O)c1ccc(NC(=O)CSc2nc(=O)[nH]c3c2CCCC3)cc1 | 75%
48 | Cc1ccc2nc(N3CCN(c4ccccc4)CC3)c3nnnn3c2c1 | 88%

Row | Compound | survival
49 | CCC(=O)Nc1nnc(S(=O)(=O)N2c3ccccc3CC2C)s1 (stereo not drawn) | 92%
50 | COc1ccccc1-c1noc(-c2ccc(NCc3ccco3)c([N+](=O)[O-])c2)n1 | 97%
51 | CCCOC1(C(F)(F)F)NC(=O)N(c2ccc(Cl)cc2)C1=O (stereo not drawn) | 66%
52 | COc1cccc(OC)c1C(=O)Nc1ccc2c(c1)N(C(C)=O)CCC2 | 78%
53 | O=C(COc1ccccc1F)Nc1ccc(-c2nc3ccccc3s2)cc1 | 67%
54 | Cc1ccc(-n2ncc3c(NCCC4=CCCCC4)ncnc32)cc1 | 20% (active)
55 | COc1ccccc1CCNC(=O)C(C)Sc1nc(-c2ccccc2)cc(C(F)(F)F)n1 (stereo not drawn) | 65%
56 | Cc1oc2ncn(CC(C)C)c(=O)c2c1C(=O)NCCCN(Cc1ccccc1)C(C)C | 117%
57 | Cc1cc(C)c(C#N)c(N2CCN(c3cccc(C)c3C)CC2)n1 | 106%
58 | CN(C)CCCC1(O)c2ccccc2CCc2ccccc21 | 85%
59 | COc1ccc(N2CC(NC(=O)c3ccc(OC(C)C)cc3)CC2=O)cc1 (stereo not drawn) | 0% (active)
60 | CC(C)c1ccc2c(c1)NC(c1ccc(F)cc1)=NC(c1cccs1)=N2 | 45% (active)
61 | COc1cc2ccccc2cc1C(=O)Nc1cccc(-c2nc3cc(C)c(C)cc3o2)c1 | 41% (active)
62 | Cc1cc(C)n(-c2nc3cc(Cl)ccc3nc2Nc2ccc(C)c(F)c2)n1 | 91%
63 | CCn1c(C(=O)NCc2ccc(C)cc2)cc2sc(Cl)cc21 | 92%
64 | Cc1ccc(CNc2ccc(-c3nc(-c4cccnc4)no3)cc2[N+](=O)[O-])cc1 | 75%
65 | COCCN1C(=O)c2[nH]nc(-c3c(C)cc(C)cc3O)c2C1c1cccc(O)c1 (stereo not drawn) | 57%
66 | C/C(=C\C(=O)c1cccnc1)Nc1ccccc1O | 103%
67 | COc1ccc(C(=O)CCC(=O)Nc2ccc(OC)c(Cl)c2)cc1 | 86%
68 | COc1ccc(NC(=O)N2CCN3CCCCC3C2)cc1OC (stereo not drawn) | 99%
69 | Cc1nn(-c2nc3ccccc3[nH]2)c(N)c1-c1ccccc1 | 2% (active)
70 | Cc1oc2ncnc(N3CCOCC3)c2c1C(=O)NCc1ccc(Cl)cc1 | 94%
71 | COc1ccccc1NC(=O)Cn1c(SCC(=O)N(C)c2ccccc2)nc2ccccc21 | 119%
72 | CC(=O)N1CCc2cc(Br)cc(S(=O)(=O)N3CCC(C(=O)Nc4cccc(C)c4C)CC3)c21 | 75% (active)

Row | Compound | survival
73 | ON(Cn1nnc2ccccc21)Cn1nnc2ccccc21 | 102%
74 | COc1ccc(-c2cc(C(F)(F)F)nc(SCC(=O)NCCc3ccccc3)n2)cc1OC | 58%
75 | CC(=O)c1ccc(NC(=O)c2nc(-c3ccccc3)n(-c3ccccc3Cl)n2)cc1 | 64%
76 | Cc1nnc2c(Nc3ccccc3I)nc3nonc3n12 | 77%
77 | CC1CCCN(CCCNC(=O)c2ccc3c(c2)N(Cc2ccc(Cl)cc2)C(=O)c2ccccc2S3(=O)=O)C1 (stereo not drawn) | 145%
78 | CCOCCCNC(=O)C(Cc1ccccc1)NS(=O)(=O)c1ccc2c(c1)c(=O)n(C)c(=O)n2C (stereo not drawn) | 88%
79 | COc1cccc(-n2cc(C(=O)OCc3ccc(Cl)cc3)c3ccccc3c2=O)c1 | 85%
80 | CCc1cccc(NC(=O)C2CCCN(c3ncccn3)C2)c1 (stereo not drawn) | 80%
81 | CCc1ccc2oc(C(=O)NCC(c3ccc(OC)cc3)N3CCCCC3)c(C)c2c1 (stereo not drawn) | 81%
82 | COc1cccc(-c2nc3c(C#N)c[nH]n3c2NC2CCCCC2)c1 | 72%
83 | CCN(CC)c1ccc(NC(=O)c2cnn(-c3ccccc3)c2-n2cccc2)c(C)c1 | 115%
84 | COc1ccccc1N1CCN(C(=O)c2cc(-c3ccc(F)cc3)on2)CC1 | 46%
85 | CC(C)c1ccc(NC(=O)c2ccc(F)c(S(=O)(=O)N3CCc4ccccc43)c2)cc1 | 83%
86 | CCOC(=O)c1scc(-c2ccc(C)cc2)c1S(=O)(=O)Nc1ccc(OC)c(Cl)c1 | 77%
87 | COc1ccc(-c2nn(C)c3sc(C(=O)N4CCN(c5cc(Cl)ccc5C)CC4)cc23)cc1OC | 103%
88 | CCn1c(=O)c2cc(C(=O)NCCCOC)sc2c2ccccc21 | 103%
89 | CN(C(=O)c1cc(-c2ccccc2)on1)C1CCCCC1 | 91%
90 | CCCCCCOc1ccc(-c2nc3ccc(Br)cc3c(=O)o2)cc1 | 83%
91 | CCSC1=C(C#N)C2(CCCCC2)C(C#N)=C(N)N1 | 68%
92 | CCn1c(-c2ccc(S(=O)(=O)N3CCOCC3)cc2)csc1=Nc1ccc(C)c(Cl)c1 | 73%
93 | CC(C)c1ccc2oc(-c3ccc(NC(=O)c4cccc(Br)c4)cc3)nc2c1 | 44% (active)
